# In PubChem BioAssay (NCI):
# This is part of a sample that, as a whole, favours compounds with a hit. Of some 83,000 tested, about 20% had one in any assay.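 The test compound was applied at a single concentration to cells in 96-well plates for 48 hours, and percent growth was recorded.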 Values without a mark were called inactive. The source made the active and inactive calls. How the source made its calls: active means growth percent below 10; inactive means the rest.
# System: SW-620 colon
# Assay: NCI-60 one-dose screen, 48 h (100 = growth as untreated, 0 = no growth, -100 = all killed)
# Conditions: 10 µM unless noted
row,Structure (SMILES),growth
1,CCOC(=O)c1c(NC(=O)c2ccc(C(C)C)cc2)sc2c(CN(C)C)c(O)ccc12,-58.6% (active)
2,CCOC(=O)c1cnc2ccccc2c1Cl,90.9%
3,CCN(CC)c1nc(SCc2ccccc2Cl)ncc1C,105%
4,O=C1Nc2ccc(I)cc2C1=O,65.2%
5,O=S(=O)(NCCNc1nccc(-c2c(-c3cccc(F)c3)nc3occn23)n1)c1ccc(Br)cc1,91.8%
6,CC(C)c1ccc(COCc2cc(CN3CCCC3)c(O)c3ncccc23)cc1,3.8% (active)
7,O=C(CI)NC1Oc2ccccc2-c2oc(=O)c(-c3ccccc3)cc21 (configuration not stated),-48.3% (active)
8,Cc1ccc(-n2c(=S)[nH]c3sc4c(c3c2=O)CCC(=O)C4)cc1,17.8%
9,C=CCn1c(SCC(=O)Nc2ccc(C(=O)/C=C/c3cc4cc(OC)ccc4nc3Cl)cc2)nnc1-c1ccc(Br)cc1,92%
10,COc1cccc(/C=C/C(=O)c2cc3c(N)c(C(=O)Nc4ccccc4)sc3nc2C)c1,0.132% (active)
11,O=C1C(Cl)=C(Oc2ccccc2)C(=O)c2ccccc21,47.6%
12,CC(C)OC(=O)c1ccc2[nH]c(O)c(C(=Nc3ccc(N(C)C(=O)CN4CCN(C)CC4)cc3)c3ccccc3)c2c1,-64.6% (active)
13,N#CC1C=CN(CC(N)=O)c2ccc3cccnc3c21 (configuration not stated),104%
14,S=C(Nc1ccc(-c2nc(N3CCOCC3)c3cccn3n2)cc1)Nc1cccnc1,46.7%
15,Cc1cc2c(O)c(-c3cccc(Cl)c3)c3sc(=O)oc3c2cc1C,35%
16,COC(=O)[C@H]1CCCN1C[C@@H](O)CN1C(=O)/C(=C\c2cc(OC)c(OC)c(OC)c2)c2ccccc21,95.7%
17,CS(=O)(=O)Nc1cc(-c2ccc3ncnc(Nc4c(Cl)ccc5c4OCO5)c3c2)cnc1Cl,2.07% (active)
18,COc1ccc(C(=S)N2CCN(c3ccccc3Cl)CC2)cc1OC,106%
19,CC(C)N1CN2C(=S)NC3C2N(C1)C(=S)N3C (configuration not stated),101%

row,Structure (SMILES),growth
1,O=C(c1ccc(-c2nc(CSc3nc4ccccc4s3)no2)cc1)N1CCSCC1,82.4%
2,O=Nc1c(-c2c(O)[nH]c3ncccc23)[nH]c2ccccc12,62.8%
3,O=C(CSc1nnc2n1S(=O)(=O)c1ccccc1N2c1ccccc1)Nc1nc2ccc(F)cc2s1,109%
4,CCOC(=O)C(=Cc1cccc(Br)c1)C(=O)OCC,25.9%
5,COC(C(=O)[C@@H](O)[C@@H](C)O)[C@@H]1Cc2cc3cc(O[C@H]4C[C@@H](O[C@H]5C[C@@H](O)[C@H](O)C(C)O5)[C@H](O)C(C)O4)cc(O)c3c(O)c2C(=O)[C@H]1O[C@H]1C[C@@H](O[C@H]2C[C@@H](O[C@H]3C[C@@H](OC)[C@H](O)C(C)O3)[C@@H](O)C(C)O2)[C@H](O)C(C)O1 (some centres not stated),39.7%
6,Cc1ccc(-c2cc(-c3ccc(Cl)cc3)nc(NC(=O)c3cccnc3)n2)cc1,102%
7,Fc1cccc(CNc2c3ccccc3nc3ccccc23)c1F,41.4%
8,CN(C)CC(=O)Nc1ccc2ncnc(Nc3ccc(Oc4cccc(C(F)(F)F)c4)c(Cl)c3)c2c1,64.6%
9,Cc1cc(N)c2cc(NC(=O)/C=C\c3ccccc3Cl)ccc2n1,-91.2% (active)
10,N#CC1=C(N)Oc2c(sc3c(F)cccc23)C1c1ccc(F)cc1 (configuration not stated),35.8%
11,C/C(=C(/c1ccc(Cl)cc1)c1ccc(OCCN2CCCC2)cc1)c1ccc(Cl)cc1,54.6%
12,COC(=O)c1ccc2c(c1)C(=O)c1c-2n(CCCN)c(=O)c2cc([N+](=O)[O-])ccc12,-100% (active)
13,CS(=O)(=O)C1=CN(CCO)C(=O)N2CCCN=C12,93.4%
14,O=C1Nc2ccccc2[C@]12CC(c1ccccc1)=NN2,23.4%
15,O=C(Cn1c(=O)sc2nc3ccccc3nc21)Nc1ncc(Cc2cccc(Cl)c2Cl)s1,100%
16,O=C(N/N=C/c1ccc(F)cc1)c1ccc(C(F)(F)F)nc1Nc1cccc(C(F)(F)F)c1,5.48% (active)
17,COC(=O)[C@]1(C)CCC[C@]2(C)[C@H]3C[C@H]4C(C(C)C)=C[C@]3(CC[C@H]21)[C@H]1[C@@H]4[C@@H](OCCC#N)CC[C@@H]1OCCC#N,47.8%
18,CN(C)c1ccc(Nc2cc(-c3cccc(OC(F)(F)F)c3)nc3ccc(N4CCCC4)cc23)cc1,-48.1% (active)
19,CCn1c(=S)sc2c(Nc3ccc(F)cc3)nc(-c3cccnc3)nc21,90.6%

# System: MCF7 breast
# Assay: as above
# Conditions: 10 µM unless noted
row,Structure (SMILES),growth
1,CCOC(=O)c1c(NC(=O)c2ccc(C(C)C)cc2)sc2c(CN(C)C)c(O)ccc12,15.2%
2,CCOC(=O)c1cnc2ccccc2c1Cl,99.1%
3,CCN(CC)c1nc(SCc2ccccc2Cl)ncc1C,106%
4,O=C1Nc2ccc(I)cc2C1=O,71.5%
5,CC(C)c1ccc(COCc2cc(CN3CCCC3)c(O)c3ncccc23)cc1,7.67% (active)
6,COc1ccc2cc(C(=O)c3coc4ccc(O)cc34)ccc2c1,37.5%
7,O=C(CI)NC1Oc2ccccc2-c2oc(=O)c(-c3ccccc3)cc21 (configuration not stated),-53.3% (active)
8,Cc1ccc(-n2c(=S)[nH]c3sc4c(c3c2=O)CCC(=O)C4)cc1,14.7%
9,C=CCn1c(SCC(=O)Nc2ccc(C(=O)/C=C/c3cc4cc(OC)ccc4nc3Cl)cc2)nnc1-c1ccc(Br)cc1,29.6%
10,COc1cccc(/C=C/C(=O)c2cc3c(N)c(C(=O)Nc4ccccc4)sc3nc2C)c1,7.88% (active)
11,O=C1C(Cl)=C(Oc2ccccc2)C(=O)c2ccccc21,73%
12,CC(C)OC(=O)c1ccc2[nH]c(O)c(C(=Nc3ccc(N(C)C(=O)CN4CCN(C)CC4)cc3)c3ccccc3)c2c1,-65.5% (active)
13,N#CC1C=CN(CC(N)=O)c2ccc3cccnc3c21 (configuration not stated),85.8%
14,S=C(Nc1ccc(-c2nc(N3CCOCC3)c3cccn3n2)cc1)Nc1cccnc1,20.4%
15,Cc1cc2c(O)c(-c3cccc(Cl)c3)c3sc(=O)oc3c2cc1C,26.3%
16,COC(=O)[C@H]1CCCN1C[C@@H](O)CN1C(=O)/C(=C\c2cc(OC)c(OC)c(OC)c2)c2ccccc21,70.5%
17,CS(=O)(=O)Nc1cc(-c2ccc3ncnc(Nc4c(Cl)ccc5c4OCO5)c3c2)cnc1Cl,0.196% (active)
18,COc1ccc(C(=S)N2CCN(c3ccccc3Cl)CC2)cc1OC,106%
19,CC(C)N1CN2C(=S)NC3C2N(C1)C(=S)N3C (configuration not stated),93%
20,O=C(c1ccc(-c2nc(CSc3nc4ccccc4s3)no2)cc1)N1CCSCC1,72.5%

row,Structure (SMILES),growth
1,O=Nc1c(-c2c(O)[nH]c3ncccc23)[nH]c2ccccc12,67.8%
2,O=C(CSc1nnc2n1S(=O)(=O)c1ccccc1N2c1ccccc1)Nc1nc2ccc(F)cc2s1,93.5%
3,O=C1/C(=C/c2ccccc2Br)COc2ccc(O)c(O)c21,20.9%
4,CCOC(=O)C(=Cc1cccc(Br)c1)C(=O)OCC,11%
5,COC(C(=O)[C@@H](O)[C@@H](C)O)[C@@H]1Cc2cc3cc(O[C@H]4C[C@@H](O[C@H]5C[C@@H](O)[C@H](O)C(C)O5)[C@H](O)C(C)O4)cc(O)c3c(O)c2C(=O)[C@H]1O[C@H]1C[C@@H](O[C@H]2C[C@@H](O[C@H]3C[C@@H](OC)[C@H](O)C(C)O3)[C@@H](O)C(C)O2)[C@H](O)C(C)O1 (some centres not stated),11.5%
6,Cc1ccc(-c2cc(-c3ccc(Cl)cc3)nc(NC(=O)c3cccnc3)n2)cc1,86.3%
7,Fc1cccc(CNc2c3ccccc3nc3ccccc23)c1F,29.8%
8,CN(C)CC(=O)Nc1ccc2ncnc(Nc3ccc(Oc4cccc(C(F)(F)F)c4)c(Cl)c3)c2c1,41.6%
9,Cc1cc(N)c2cc(NC(=O)/C=C\c3ccccc3Cl)ccc2n1,-82.4% (active)
10,N#CC1=C(N)Oc2c(sc3c(F)cccc23)C1c1ccc(F)cc1 (configuration not stated),18.9%
11,C/C(=C(/c1ccc(Cl)cc1)c1ccc(OCCN2CCCC2)cc1)c1ccc(Cl)cc1,34.1%
12,COC(=O)c1ccc2c(c1)C(=O)c1c-2n(CCCN)c(=O)c2cc([N+](=O)[O-])ccc12,-87.8% (active)
13,CS(=O)(=O)C1=CN(CCO)C(=O)N2CCCN=C12,104%
14,O=C1Nc2ccccc2[C@]12CC(c1ccccc1)=NN2,29.5%
15,O=C(Cn1c(=O)sc2nc3ccccc3nc21)Nc1ncc(Cc2cccc(Cl)c2Cl)s1,91.6%
16,O=C(N/N=C/c1ccc(F)cc1)c1ccc(C(F)(F)F)nc1Nc1cccc(C(F)(F)F)c1,-18.6% (active)
17,COC(=O)[C@]1(C)CCC[C@]2(C)[C@H]3C[C@H]4C(C(C)C)=C[C@]3(CC[C@H]21)[C@H]1[C@@H]4[C@@H](OCCC#N)CC[C@@H]1OCCC#N,9.07% (active)
18,CN(C)c1ccc(Nc2cc(-c3cccc(OC(F)(F)F)c3)nc3ccc(N4CCCC4)cc23)cc1,-14.7% (active)
19,CCn1c(=S)sc2c(Nc3ccc(F)cc3)nc(-c3cccnc3)nc21,73.1%
